Bioassay records deposited in PubChem by The Scripps Research Institute Molecular Screening Center.
PAFAH1B3 inh: blocks human PAF acetylhydrolase 1B catalytic subunit 3. Q15102. 340,000 tested, 0.28% active. recombinant PAFAH1B3, FP-rhodamine probe, fluorescence polarization. inhibition, % at 3.39 µM;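 active = inhibition above the screen-wide average of all tested compounds plus 3 SD, cut at about 25% in these data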
LYPLA2 inh: blocks human lysophospholipase 2, a PME1 counter-screen. inhibition, % at 5.9 µM. recombinant LYPLA2, FP-Rh probe fluorescence polarization. O95372. 320,000 tested, 0.38% active;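 active = inhibition above the screen-wide mean plus 3 SD, limit set per campaign, cut at about 26% in these data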
Target sequence (O95372 whole entry, looked up): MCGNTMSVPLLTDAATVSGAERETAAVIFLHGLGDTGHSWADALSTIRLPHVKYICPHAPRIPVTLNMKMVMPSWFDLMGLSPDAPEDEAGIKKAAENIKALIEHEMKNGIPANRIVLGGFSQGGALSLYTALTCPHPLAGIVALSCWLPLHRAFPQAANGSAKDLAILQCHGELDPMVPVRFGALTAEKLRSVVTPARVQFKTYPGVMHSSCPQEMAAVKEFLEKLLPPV
PAFAH1B2 FP inh: PAFAH1B2 (human) inhibition. P68402. recombinant PAFAH1B2, FP-rhodamine activity probe, fluorescence polarization. inhibition, % at 3.39 µM. 340,000 tested, 1.2% active. AID 492953;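 active = inhibition above the mean of all tested compounds plus 3 SD, cut at about 24% in these data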
PAFAH2 inh: inhibitors of human PAFAH2. Q99487. recombinant PAFAH2, FP-rhodamine activity probe, fluorescence polarization. inhibition, % at 3.39 µM. 340,000 tested, 0.99% active;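 active = inhibition above the mean over all tested compounds plus 3 SD, cut at about 30% in these data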;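 also: inhibitors block probe labeling of enzyme so polarization drops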
LYPLA1 counter: blocks human lysophospholipase 1, a PME1 counter-screen; O75608; recombinant LYPLA1, FP-Rh probe fluorescence polarization; inhibition, % at 5.9 µM; 320,000 tested, 0.16% active; AID 2174;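 active = inhibition above the mean of all tested compounds plus 3 SD, set per campaign, cut at about 14% in these data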;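 also: inhibitors block serine hydrolase probe labeling of LYPLA1 so polarization falls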
Target sequence (O75608 whole entry, looked up): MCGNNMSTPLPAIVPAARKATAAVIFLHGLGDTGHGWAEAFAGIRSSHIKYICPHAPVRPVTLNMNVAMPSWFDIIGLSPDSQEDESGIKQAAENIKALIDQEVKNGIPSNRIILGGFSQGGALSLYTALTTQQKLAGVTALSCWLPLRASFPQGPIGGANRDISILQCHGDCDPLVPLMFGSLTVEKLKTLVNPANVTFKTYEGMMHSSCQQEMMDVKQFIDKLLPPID
pPAFAH inh: inhibitors of human plasma PAF acetylhydrolase (pPAFAH); Q13093; inhibition, % at 3.39 µM; recombinant pPAFAH, FP-rhodamine probe fluorescence polarization; 330,000 tested, 1.5% active; AID 463082;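 active = inhibition above the mean inhibition across the screen plus 3 SD, cut at about 25% in these data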;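 also: inhibitors block binding of the rhodamine activity-based probe so polarization drops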
A number is an active result; . = inactive; / = no result shown. In the library only some 2.9% were active in any assay of this set; here they are far more common.

SMILES	PAFAH1B3 inh	LYPLA2 inh	PAFAH1B2 FP inh	PAFAH2 inh	LYPLA1 counter	pPAFAH inh
CCn1c(=O)c(=O)n(CC)c2cc(S(=O)(=O)Nc3ccc(C)cc3)ccc21	.	.	.	.	.	26
CCNC(=O)/C=C/c1ccccc1[N+](=O)[O-]	.	.	.	.	.	.
CC(=O)c1ccc(NS(=O)(=O)c2ccc(CC(C)C)cc2)cc1	.	.	28	.	.	.
CCOc1ccc(NS(=O)(=O)c2ccc(C(=O)N3CCCC3)cc2)cc1	.	.	.	.	.	25.2
COc1ccc(CCN(C)Cc2c(O)ccc3cc(Br)ccc23)cc1OC	.	.	36	.	.	.
Cc1ccc(C23CCC(=O)N2C(C(=O)O)CS3)c(C)c1 (stereo unspecified)	.	.	.	.	.	.
O=C(NCCSc1ccc(Br)cc1)c1ccc2nc[nH]c2c1	.	.	46.8	.	.	29.5
Cc1ccc(S(=O)(=O)CCC(=O)OCc2nnc(-c3ccccc3)o2)cc1	.	/	.	.	/	.
Cc1ccc(NC(=O)CN(C)Cc2c(O)ccc3ccccc23)cc1	/	.	/	/	.	.
Cc1cccc2cc(COC(=O)c3cccc([N+](=O)[O-])c3)c(=O)[nH]c12	/	.	/	/	.	.
COc1ccc(-c2nc(C#N)c(NCc3ccccc3Cl)o2)cc1OC	.	.	.	.	.	.
NC(=O)c1ccsc1NC(=O)COC(=O)/C=C/c1ccccc1[N+](=O)[O-]	.	/	.	.	/	.
COCCCNC(=O)CCc1ccc(S(=O)(=O)Nc2ccc(C)cc2)cc1	.	.	.	.	.	.
O=C(O)c1cc(NS(=O)(=O)c2cccc3ccccc23)ccc1O	.	.	.	.	.	.
O=C(Nc1ccc2nc(-c3ccco3)c(-c3ccco3)nc2c1)N1CCCCCC1	/	.	/	/	.	68.8
Cc1cc(C(C)(C)C)cc(S(=O)(=O)Nc2ccc(O)c(C(=O)O)c2)c1C	.	.	46.9	.	.	.
N=C1/C(=C/c2ccc(OCc3ccccc3)cc2)C(=O)N=C2SC(CC(=O)N3CCOCC3)=NN12	.	.	27.8	.	.	.
O=C(NC1CC2CCC1C2)C1COc2ccccc2O1 (stereo unspecified)	.	.	.	.	.	.
Cc1nc2ccccc2c(=O)n1NC(=O)c1cccnc1Cl	.	.	.	.	.	.
O=C(CSc1nnc(-c2ccncc2)n1CC1CCCO1)Nc1nccs1 (stereo unspecified)	.	.	.	.	.	.
COc1cccc2c1C(=O)c1c(O)c3c(c(O)c1C2=O)C[C@@](O)(C(=O)CO)C[C@@H]3OC1CC(N)C(O)C(C)O1 (stereo partly specified)	52.4	/	51.8	53.9	/	/
O=C(COc1ccc(S(=O)(=O)Nc2ccccc2)cc1)N1CCOCC1	.	.	.	.	.	27
Cc1ccc(C)c(NC(=O)c2ncn[nH]2)c1	.	.	.	.	.	.
CCCCCn1c(=O)[nH]c2cc(C(=O)NCc3ccccn3)ccc2c1=O	.	.	.	.	.	.
C=CCC1(CC=C)CCCN1C(=O)c1cc(COc2cccc(OC)c2)on1	.	.	.	.	.	.
SMILES	PAFAH1B3 inh	LYPLA2 inh	PAFAH1B2 FP inh	PAFAH2 inh	LYPLA1 counter	pPAFAH inh
COc1ccc(Cn2c(SCC(=O)NCc3ccco3)nc3ccsc3c2=O)cc1	.	.	.	.	.	.
O=C(c1ccc(F)cc1F)N(Cc1ccccn1)Cc1ccco1	.	.	.	.	.	.
CC(C)CC(=O)Nc1cc(NC(=O)CC(C)C)cc(C(=O)NC(C)(C)C)c1	.	.	.	.	.	.
CC(C)=CCC1=C(OCC(=O)O)C(=O)c2ccccc2C1=O	56.7	.	.	34.8	.	.
CC(=O)Oc1cc2c3c(c1)/C(=C1/SC(=S)NC1=O)C(=O)N3C(C)(C)C=C2C	.	.	48	37	.	30
CCc1ccc2[nH]c(=O)c(C3C(C#N)=C(N)Oc4c3ccc3cccnc43)cc2c1 (stereo unspecified)	.	.	.	.	.	43.0
Cc1ccccc1C(=O)NNC(=S)Nc1cccc(C(F)(F)F)c1	.	.	.	.	.	.
